Screens as filed in PubChem BioAssay.
This is a sample that favours compounds with a hit; in the whole collection about 12% have one here.
Cycloheximide cs: counter-screen for Shiga toxin inhibitors: cycloheximide protein synthesis inhibition | cell reporter, cycloheximide protein synthesis inhibition counterscreen | max response, % | 300,000 tested, 12% active | AID 2314; in the data active = max response mostly above about 13%, no sharp cut-off; inactive = mostly below about 14%; also: read at 38.3 µM for the half of the compounds with a filed dose; 0% is about no effect
Shiga toxin inh: Shiga toxin inhibition | Vero cells, Shiga toxin protein synthesis inhibition reporter | 290,000 tested, 9.2% active | inhibition, % at 38.7 µM; in the data active = inhibition mostly above about 28%, no sharp cut-off; inactive = mostly below about 43%; also: 0% is about no effect
Lassa entry inh: Lassa virus entry inhibition. Potency, µM (series often up to 37.9 µM), inactives show at the top dose activity change, negative = inhibition, hits mostly inhibitors. 300,000 tested, 1.2% active. Lassa virus pseudotype entry inhibition, cell reporter; calls by dose curve; tested in HEK293 cells; also: potency is read from the fitted curve at half-maximal effect; % is scaled to controls: 0 for no effect and ±100 for the full control effect; nearly all actives have a fitted effect of over 50% in size
Marburg entry inh: Marburg virus entry inhibition | Marburg virus pseudotyped entry inhibition, cell reporter | Potency, µM (series often up to 37.8 µM), without a hit: at the top dose activity change, negative = inhibition, most hits filed as inhibitors | 300,000 tested, 1.8% active | AID 540276; calls by dose curve; tested in HEK293 cells; also: potency is read from the fitted curve at half-maximal effect; % is scaled to controls: 0 for no effect and ±100 for the full control effect
Active calls of the source: *; i = inactive; ? = inconclusive; nt = no result shown; ! = not confirmed by another sample; [ ] = remark or other dose.

SMILES	Cycloheximide cs	Shiga toxin inh	Lassa entry inh	Marburg entry inh
CCn1cnc2cc(NCc3nc4ccccc4n3C)ccc21	26.0*	59.0*	?	?
COc1ccc(NC(=S)NC23CC4CC(CC(C4)C2)C3)cc1OC	9.2	-20.3	0.9%	8.0%
COc1ccc(CCNc2nc(-c3ccccc3OC)cc(C(F)(F)F)n2)cc1OC	nt	nt	21.8%[46.1 µM]	?
Cc1ccc2cc3cc(C(=O)NCc4ccco4)oc3nc2c1	23.1*	32.4*	?	?
O=C(NCc1ccccc1F)C1CCCN1C(=O)Nc1ccc(Cl)cc1 (stereo not given)	-2.2	-12.2	nt	nt
COc1ccc2c(c1)O[C@@H](c1ccc3c(c1)OCO3)[C@H](OC(=O)Nc1cc(OC)c(OC)c(OC)c1)C2=O	14.5*	36.5*	-12.6%	?
C=CCc1ccccc1Oc1cc(OC)nc(N)n1	nt	nt	?	19.5%
CCOc1ccc(NC(=O)CC2C(=O)N(C)C(=S)N2CCCc2ccccc2)cc1 (stereo not given)	-5.6	19.0	?	?
CC(=O)c1c(C)nn(-c2ccccc2)c1C	-1.5	-2.6	8.9%	18.0%[46.1 µM]
CCCOc1ccc(-c2csc3nc[nH]c(=O)c23)cc1	40.5*	46.7*	nt	nt
C[C@H](NC(=O)Nc1ccccc1F)C(=O)O	1.1	-19.6	11.5%	13.1%
Cc1ccc(C(=O)NCCC(=O)N2CCC3(CC2)NCCc2[nH]cnc23)cc1C	11.4*	-2.1	nt	nt
CCCCC1=NN2CCS(=O)(=O)N=C2S1	-6.0	-1.9	-8.8%	-0.8%[46.1 µM]
Cc1cccc(S(=O)(=O)Nc2cccc(-c3ccc(N4CCCCC4)nn3)c2)c1	58.8*	73.4*	-19.9%[46.1 µM]	nt
Cc1ccc(NC(=O)CCCn2nc(C)c3sc4ccccc4c3c2=O)c(Cl)c1	nt	nt	13.6%[46.1 µM]	?
CC(C)Cc1nc(N2CCC(C(N)=O)CC2)c2nnn(Cc3ccccc3)c2n1	0.3	13.8	1.9%	-1.1%
Cc1noc(C)c1C(=O)Nc1nc(-c2ccc(F)cc2)cs1	nt	nt	4.3%	-2.0%
COc1ccccc1N1CCN(/N=C/C=C\c2ccccc2[N+](=O)[O-])CC1	42.5*	45.2*	nt	nt
O=C(CN1C(=O)NC2(CCCCCC2)C1=O)c1ccc(F)cc1	nt	nt	18.2%[46.1 µM]	6.1%
O=S(=O)(Nc1ccccn1)c1cc(Cl)ccc1Cl	-4.8	3.6	nt	nt
COc1ccc2c(c1)nc1n2CN(CC2CCCO2)CN1Cc1ccccc1 (stereo not given)	31.9*	49.3*	nt	nt
O=C(CNC(=O)c1cccs1)OCC(=O)c1ccc(Cl)cc1	1.1	11.3	nt	nt
Cc1nc(-c2cccs2)sc1C(=O)NN	-1.5	-14.5	?	-39.7%
CCc1nc2ccc(N3CCN(C)CC3)cc2nc1CC	25.1*	39.6	10.9%	-0.2%[46.1 µM]
Cc1ccc(-c2nc(NC(=O)CSc3nnc(C)s3)ns2)cc1	22.9*	76.5*	nt	nt
SMILES	Cycloheximide cs	Shiga toxin inh	Lassa entry inh	Marburg entry inh
O=C(c1ccc2c(c1)OCO2)N1CCCc2ccccc21	39.7*	73.7*	10.9%	0.3%
CNc1nc2cc([N+](=O)[O-])c([N+](=O)[O-])cc2nc1NC	16.2	-23.9	-28.1%	7.94µM*
CCc1c(C)c2ccc(OCC(N)=O)cc2oc1=O	19.9*	44.8	1.6%	19.9%
CC(=O)Nc1ccc(N=Nc2c(C)[nH]n(C(N)=S)c2=O)cc1	33.8*	87.8*	nt	nt
COc1cc2c(cc1NC(=O)c1ccc(C(C)(C)C)cc1)CCCC2	21.2	21.7	1.41µM*	4.47µM*
CCS/C(N)=N/N=C/c1cc(C)ccc1O	52.9*	50.5	?	?
O=C(N[C@@H](Cc1ccccc1)C(=O)OCc1ccccc1)c1nc[nH]c1C(=O)N1CCc2ccccc2C1	18.1*	16.2	nt	nt
CCOC(=O)c1cnc2c(C#N)c(C)nn2c1-c1ccccc1	-7.7	-20.4	nt	nt
COc1cc(CN(C(=O)c2ccc(OC(C)C)cc2)c2ccccn2)cc(OC)c1OC	nt	nt	-13.1%[46.1 µM]	?
CCN(CC)S(=O)(=O)c1cc(NC(=O)CSCc2c(C)noc2C)ccc1C	nt	nt	2.82µM*	?
O=C(NC(=S)Nc1ncc(Br)cc1Br)c1ccccc1	35.2*	93.9*	-9.7%	-28.4%[46.1 µM]
Cc1nn(S(=O)(=O)c2ccc(C(C)C)cc2)c(C)c1S(=O)(=O)N1CCCCC1	nt	nt	3.9%[46.1 µM]	nt
S=C(NCCc1ccccc1)Nc1ccc(Nc2ccccc2)cc1	-2.1	9.3	?	?
CC1CCN(S(=O)(=O)c2ccc3c(c2)oc(=O)n3CC(=O)N2CCCCC2)CC1	nt	nt	-10.6%[46.1 µM]	4.2%[46.1 µM]
Cc1cc(C)n2nc(SCC(=O)NC3CCCCC3C)nc2n1 (stereo not given)	9.8	-14.4	nt	nt
Cc1ccc(SCCN2CCN(CC(C)C)CCC2=O)cc1	31.2*!	84.5*	nt	nt
COC(=O)c1ccccc1NC(=O)Nc1ccc2c(c1)OCO2	16.4*	61.3	20.7%	-2.1%
CCOC(=O)c1cc(CC)sc1NC(=O)CN1CCN(C(=O)c2ccco2)CC1	-7.1	-16.7	nt	nt
CN1C(=O)C(Cc2cccc3ccccc23)C(=O)N(C)C1=O	4.0	-3.7	2.4%	5.1%
C/C(=N\Nc1ncc(Cl)cc1Cl)c1ccccn1	42.8*	118.8*	?	0.891µM*
Cc1cc(C(=O)CN2CCCCC2)c(C)n1-c1ccc(F)cc1	36.8*	56.4*	-11.2%	?
N=c1n(Cc2ccccc2Cl)c2ccccc2n1CC(O)c1ccco1 (stereo not given)	-5.4	-20.1	?	16.4%
Cc1ccc(C(=O)Nc2nnc(-c3ccncc3)o2)cc1	9.8*	22.6	?	?
NS(=O)(=O)c1ccc2nc(NC(=O)c3ccc4ncsc4c3)sc2c1	9.3*	32.9	-3.4%	-19.7%
COc1ccc2c(c1)Cc1sc(NC(C)=O)nc1-2	39.8*	71.7*	-3.5%	?
SMILES	Cycloheximide cs	Shiga toxin inh	Lassa entry inh	Marburg entry inh
COCCOC1CCN(C(=O)C2CCC(=O)N(CCc3ccccc3)C2)CC1 (stereo not given)	13.6	-1.9	-1.3%	-0.4%
COc1ccc(-c2noc(-c3ccco3)n2)cc1OC	42.7*	139.0*	?	-19.8%
Cc1nc(N=Nc2ccc(O)cc2)n[nH]1	20.4*	53.3*	nt	nt
CC1(C)Cc2c(sc3nc(=S)[nH]c(N)c23)CO1	-3.3	-5.4	nt	nt
Cn1c(=O)c2c(SCC(=O)N3CCCCC3)nc(-c3ccccc3F)nc2n(C)c1=O	-3.0	-7.6	2.8%	6.4%
O=C(Nc1ccc2c(c1)OCO2)c1ccc(N2CCCC2)c([N+](=O)[O-])c1	34.4*	29.2	-13.8%	3.7%
Nc1ncc(-c2cccc(S(N)(=O)=O)c2)c2scc(-c3ccc(F)c(Cl)c3)c12	nt	nt	22.3µM*	nt
CCCNC(=O)c1cc2ccccc2c(=O)o1	20.6*	56.7*	15.8%	27.5%
Cc1ccc(NC(=O)C2CCCN(S(=O)(=O)c3cccc4nsnc34)C2)c(C)c1 (stereo not given)	nt	nt	12.1%[46.1 µM]	-1.2%[46.1 µM]
COc1ccccc1N1CCN(/N=C/C=C\c2ccco2)CC1	41.3*	53.3*	?	?
Cc1nc(CNC(=O)CC2C(=O)NCCN2Cc2ccc(F)cc2)cs1 (stereo not given)	0.8	11.1	6.4%	19.2%
Cc1ccc(C(=O)N/C(=C\c2cn(S(=O)(=O)N(C)C)c3ccccc23)C(=O)NCCN2CCOCC2)cc1	-0.5	8.6	nt	nt
